# Test results published in PubChem BioAssay AID1159580 (chemical genetic matrix, 2015).
# Where “and” joins values, the source holds several entries; their conditions need not be identical. Identical values can stand only once. About 2,000 (36%) of roughly 5,500 compounds were called active. Inconclusive results (about 18%) are left out. Rule as the data show it: active = normalized growth mostly below about 0.91 (no sharp cut-off); inconclusive = no clear call, values can overlap the other calls; inactive = mostly above about 0.92. This is one part of the list.
# Assay: chemical genetic growth profiling, strain panel (AID 1159580);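 also: tested at 20 µM; growth read once vehicle control cultures reached saturation at 30 °C; 1 = growth at the plate median or of vehicle wells; lower values mean less growth of the strain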
# Details: S. cerevisiae deletion strains, growth OD
compound,measurement,setting,value
COc1ccc(-c2coc3c(O)c(OC)ccc3c2=O)cc1,normalized growth,"locus YAL021C, strain ccr4, stronger effect = lower value",0.907 (inactive)
same,normalized growth,"locus YAL026C, strain drs2, stronger effect = lower value",0.944 (inactive)
same,normalized growth,"locus YAL030W, strain snc1, stronger effect = lower value",0.966 (inactive)
same,normalized growth,"locus YBL061C, strain skt5, stronger effect = lower value",0.983 (inactive)
same,normalized growth,"locus YBR009C, strain hhf1, stronger effect = lower value",0.887 (active)
same,normalized growth,"locus YBR021W, strain FUR4, stronger effect = lower value",0.818 (active)
same,normalized growth,"locus YBR023C, strain chs3, stronger effect = lower value",0.887 (active)
same,normalized growth,"locus YBR171W, strain sec66, stronger effect = lower value",0.957 (inactive)
same,normalized growth,"locus YBR229C, strain ROT2, stronger effect = lower value",0.905 (active)
same,normalized growth,"locus YBR231C, strain swc5, stronger effect = lower value",0.893 (active)
same,normalized growth,"locus YBR279W, strain paf1, stronger effect = lower value",0.977 (inactive)
same,normalized growth,"locus YCL011C, strain gbp2, stronger effect = lower value",0.927 (inactive)
same,normalized growth,"locus YCL016C, strain dcc1, stronger effect = lower value",0.877 (active)
same,normalized growth,"locus YCL029C, strain bik1, stronger effect = lower value",0.914 (inactive)
same,normalized growth,"locus YCL069W, strain vba3, stronger effect = lower value",0.945 (inactive)
same,normalized growth,"locus YCR088W, strain abp1, stronger effect = lower value",0.973 (inactive)
same,normalized growth,"locus YDL005C, strain med2, stronger effect = lower value",1.01 (inactive)
same,normalized growth,"locus YDL035C, strain GPR1, stronger effect = lower value",0.874 (inactive)
same,normalized growth,"locus YDL040C, strain nat1, stronger effect = lower value",0.987 (inactive)
same,normalized growth,"locus YDL074C, strain BRE1, stronger effect = lower value",0.786 (inactive)
same,normalized growth,"locus YDL101C, strain DUN1, stronger effect = lower value",0.932 (inactive)
same,normalized growth,"locus YDL185W, strain tfp1, stronger effect = lower value",0.888 (active)
same,normalized growth,"locus YDL192W, strain arf1, stronger effect = lower value",0.837 (active)
same,normalized growth,"locus YDR001C, strain nth1, stronger effect = lower value",1 (inactive)
same,normalized growth,"locus YDR069C, strain doa4, stronger effect = lower value",1 (inactive)
same,normalized growth,"locus YDR101C, strain arx1, stronger effect = lower value",0.863 (active)
same,normalized growth,"locus YDR137W, strain rgp1, stronger effect = lower value",0.696 (active)
same,normalized growth,"locus YDR159W, strain sac3, stronger effect = lower value",0.797 (active)
same,normalized growth,"locus YDR162C, strain NBP2, stronger effect = lower value",0.755 (active)
same,normalized growth,"locus YDR195W, strain ref2",1.01 (inactive)
same,normalized growth,"locus YDR297W, strain sur2, stronger effect = lower value",0.967 (inactive)
same,normalized growth,"locus YDR318W, strain mcm21, stronger effect = lower value",0.871 (active)
same,normalized growth,"locus YDR334W, strain swr1, stronger effect = lower value",0.96 (inactive)
same,normalized growth,"locus YDR335W, strain msn5, stronger effect = lower value",0.93 (inactive)
same,normalized growth,"locus YDR388W, stronger effect = lower value",0.944 (inactive)
same,normalized growth,"locus YDR392W, strain spt3, stronger effect = lower value",0.383 (active)
same,normalized growth,"locus YDR502C, strain sam2, stronger effect = lower value",0.936 (inactive)
same,normalized growth,"locus YEL003W, strain gim4, stronger effect = lower value",0.944 (inactive)
same,normalized growth,"locus YEL037C, strain rad23, stronger effect = lower value",0.959 (inactive)
same,normalized growth,"locus YEL061C, strain CIN8 (second series), stronger effect = lower value",0.963 (inactive)
same,normalized growth,"locus YEL061C, strain CIN8, stronger effect = lower value",0.931 (inactive)
same,normalized growth,"locus YER015W, strain faa2, stronger effect = lower value",0.939 (inactive)
same,normalized growth,"locus YER016W, strain bim1, stronger effect = lower value",0.966 (inactive)
same,normalized growth,"locus YER110C, stronger effect = lower value",0.904 (inactive)
same,normalized growth,"locus YER111C, strain swi4, stronger effect = lower value",0.993 (inactive)
same,normalized growth,"locus YER155C, strain BEM2 (second series), stronger effect = lower value",0.54 (active)
same,normalized growth,"locus YER155C, strain BEM2, stronger effect = lower value",0.942 (inactive)
same,normalized growth,"locus YER167W, strain BCK2, stronger effect = lower value",0.87 (active)
same,normalized growth,"locus YFR010W, strain ubp6, stronger effect = lower value",1 (inactive)
same,normalized growth,"locus YGL078C, strain dbp3, stronger effect = lower value",0.959 (inactive)
same,normalized growth,"locus YGL086W, strain mad1, stronger effect = lower value",0.862 (active)
same,normalized growth,"locus YGL167C, strain pmr1, stronger effect = lower value",0.976 (inactive)
same,normalized growth,"locus YGL173C, strain kem1, stronger effect = lower value",0.97 (inactive)
same,normalized growth,"locus YGL227W, strain vid30, stronger effect = lower value",0.983 (inactive)
same,normalized growth,"locus YGL240W, strain doc1, stronger effect = lower value",0.851 (active)
same,normalized growth,"locus YGL248W, strain PDE1, stronger effect = lower value",0.906 (inactive)
same,normalized growth,"locus YGL253W, strain hxk2, stronger effect = lower value",0.954 (inactive)
same,normalized growth,"locus YGR135W, strain pre9, stronger effect = lower value",0.916 (inactive)
same,normalized growth,"locus YGR252W, strain gcn5, stronger effect = lower value",0.781 (inactive)
same,normalized growth,"locus YHR013C, strain ard1, stronger effect = lower value",0.966 (inactive)
same,normalized growth,"locus YHR027C, strain rpn1, stronger effect = lower value",0.98 (inactive)
same,normalized growth,"locus YHR030C, strain SLT2, stronger effect = lower value",0.943 (inactive) and 1.02 (inactive)
same,normalized growth,"locus YHR079C, strain IRE1 (second series), stronger effect = lower value",0.955 (inactive)
same,normalized growth,"locus YHR079C, strain IRE1, stronger effect = lower value",1.01 (inactive)
same,normalized growth,"locus YHR094C, strain hxt1, stronger effect = lower value",0.941 (inactive)
same,normalized growth,"locus YHR129C, strain ARP1, stronger effect = lower value",0.907 (active)
same,normalized growth,"locus YHR142W, strain chs7, stronger effect = lower value",0.832 (active)
same,normalized growth,"locus YHR200W, strain rpn10, stronger effect = lower value",0.902 (active)
same,normalized growth,"locus YIL066C, strain RNR3, stronger effect = lower value",0.757 (active)
same,normalized growth,"locus YIL073C, strain SPO22, stronger effect = lower value",0.824 (inactive)
same,normalized growth,"locus YIL125W, strain kgd1, stronger effect = lower value",0.948 (inactive)
same,normalized growth,"locus YIR030C, strain dcg1, stronger effect = lower value",0.944 (inactive)
same,normalized growth,"locus YJL092W, strain hpr5, stronger effect = lower value",0.982 (inactive)
same,normalized growth,"locus YJL095W, strain BCK1 (second series), stronger effect = lower value",0.959 (inactive)
same,normalized growth,"locus YJL095W, strain BCK1, stronger effect = lower value",0.757 (active) and 1 (inactive)
same,normalized growth,"locus YJL115W, strain asf1, stronger effect = lower value",0.943 (inactive)
same,normalized growth,"locus YJL129C, strain trk1, stronger effect = lower value",0.731 (active)
same,normalized growth,"locus YJL134W, strain LCB3, stronger effect = lower value",0.937 (inactive)
same,normalized growth,"locus YJL154C, strain vps35, stronger effect = lower value",0.974 (inactive)
same,normalized growth,"locus YJL164C, strain tpk1, stronger effect = lower value",0.941 (inactive)
same,normalized growth,"locus YJL166W, strain qcr8, stronger effect = lower value",0.828 (active)
same,normalized growth,"locus YJL168C, strain set2, stronger effect = lower value",0.954 (inactive)
same,normalized growth,"locus YJL187C, strain SWE1 (second series), stronger effect = lower value",0.904 (inactive)
same,normalized growth,"locus YJR066W, strain TOR1, stronger effect = lower value",0.959 (inactive)
